Results taken from PubChem BioAssay (NCI).
This is part of a sample that, as a whole, favours compounds with a hit. Of some 83,000 tested, about 20% had one in any assay.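 The test compound was applied at a single concentration to cells in 96-well plates for 48 hours, and percent growth was recorded.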 Values without a mark were called inactive. Activity calls are given as the source filed them. How the source made its calls: active means growth percent below 10; inactive means the rest.

Experiments:
Experiment in all cases: NCI-60 one-dose screen, 48 h (100 = growth as untreated, 0 = no growth, -100 = all killed)
Details in all cases: 10 µM unless noted
SR leukemia = test system: SR leukemia
RPMI-8226 leukemia = test system: RPMI-8226 leukemia
OVCAR-8 ovarian = test system: OVCAR-8 ovarian
OVCAR-5 ovarian = test system: OVCAR-5 ovarian
OVCAR-4 ovarian = test system: OVCAR-4 ovarian
SK-OV-3 ovarian = test system: SK-OV-3 ovarian
OVCAR-3 ovarian = test system: OVCAR-3 ovarian
HS 578T breast = test system: HS 578T breast
NCI/ADR-RES ovarian = test system: NCI/ADR-RES ovarian
T-47D breast = test system: T-47D breast
BT-549 breast = test system: BT-549 breast
MDA-MB-435 melanoma = test system: MDA-MB-435 melanoma
SW-620 colon = test system: SW-620 colon
HCT-116 colon = test system: HCT-116 colon
KM12 colon = test system: KM12 colon
MCF7 breast = test system: MCF7 breast
HCC-2998 colon = test system: HCC-2998 colon
IGROV1 ovarian = test system: IGROV1 ovarian

Structure (SMILES)	growth (SR leukemia)	growth (RPMI-8226 leukemia)	growth (OVCAR-8 ovarian)	growth (OVCAR-5 ovarian)	growth (OVCAR-4 ovarian)	growth (SK-OV-3 ovarian)	growth (OVCAR-3 ovarian)	growth (HS 578T breast)	growth (NCI/ADR-RES ovarian)	growth (T-47D breast)	growth (BT-549 breast)	growth (MDA-MB-435 melanoma)	growth (SW-620 colon)	growth (HCT-116 colon)	growth (KM12 colon)	growth (MCF7 breast)	growth (HCC-2998 colon)	growth (IGROV1 ovarian)
NC(=NCCCOc1ccc(Cl)cc1)Nc1ccc(Cl)cc1	4.92% (active)	15.1%	60.4%	30.5%	26.4%	69.2%	54.3%	41.5%	53.1%	8.01% (active)	59.6%	11.1%	33.5%	7.02% (active)	41.3%			
CC(C)C[C@@H](NC(=O)[C@@H](Cc1ccccc1)NC(=O)c1cnccn1)B1Oc2ccc(C[C@H](NC(=O)[C@H](Cc3ccc4c(c3)OB([C@@H](CC(C)C)NC(=O)[C@@H](Cc3ccccc3)NC(=O)c3cnccn3)O4)NC(=O)[C@@H](N)CC3CCC4OB([C@@H](CC(C)C)NC(=O)[C@@H](CC5CCCCC5)NC(=O)C5CNCCN5)OC4C3)C(=O)NCCCC[C@@H]3NC(=O)[C@@H](Cc4ccccc4)NC(=O)[C@H](CC(=O)O)NC(=O)CNC(=O)[C@H](CCCNC(=N)N)NC3=O)cc2O1 (stereo not given in full)	1.49% (active)	0.76% (active)	-45.3% (active)	-31% (active)	-26.7% (active)	-30% (active)	-49.3% (active)	5.06% (active)	-8.71% (active)	-57.8% (active)		-74.7% (active)	-49.5% (active)	-69.2% (active)	-51.5% (active)	-43.9% (active)	-95.7% (active)	
COc1cc2c(cc1-c1c(C)noc1C)ncc1nc(C3CCCC3)n([C@H](C)COC(F)F)c12	18.7%	14.7%	38.6%	78%	40.9%	7.48% (active)	36.5%	11%	35.5%	29.7%	54.8%	32.4%	57.5%	31%	45.8%	19.9%	43.3%	
Fc1ccc2[nH]cc(SSc3c[nH]c4ccc(F)cc34)c2c1	-29.4% (active)	-14% (active)	40.5%	46.8%	46.6%	95.2%			17.4%	27.5%	39.6%	46.2%	91.2%	25.3%	24.3%	32.2%		77.8%
COc1ccc(/C=N/C2=C(C#N)C(c3ccc(N(C)C)cc3)c3ccc4ccccc4c3O2)cc1 (stereo not given)	19.4%	63%	85.8%	88%	86.8%	73.7%	38.2%	58.6%	46.7%	72%	48.4%	4% (active)	46.1%	43.4%	44.1%	45%	96.3%	
CC1=C[C@H]2c3c(c(O)c(O)c4oc5cc(O)ccc5c(=O)c34)[C@H](c3cc(O)c(O)c4oc5cc(O)ccc5c(=O)c34)[C@H]2C(C)(C)C1	24.6%	29.5%	25.4%	59.1%	56%	59.7%	46.4%	22.4%	101%	18.1%	31.4%	20%	19.5%	1.38% (active)	15%		75.4%	
Cn1ccnc1C(=O)/C=C/c1ccccc1	18.9%	-8.79% (active)	20.9%	38.7%	26.8%	27.5%	0.598% (active)	-2.82% (active)	20.9%	18.4%		10.8%	5.92% (active)	9.05% (active)	-20.6% (active)	2.27% (active)		
Cc1cc(N2CCCCC2)nc(NC2CCCC(Nc3ccnc4cc(Cl)ccc34)C2)n1 (stereo not given)	-53.5% (active)	-52.4% (active)	-82.9% (active)	11.2%	-38.8% (active)	-71.7% (active)			-41.8% (active)	-58.5% (active)	-67% (active)	-92% (active)	-66.7% (active)	-86.6% (active)	-29.7% (active)	-50.2% (active)	-62.3% (active)	-33% (active)
O=C(COc1cccc(/C=C2\CSc3ccccc3C2=O)c1)Nc1nccs1	-47% (active)	-31.2% (active)	31%	83.8%	78.3%	116%	24.4%	-8.26% (active)	54.8%	68.9%	-92.9% (active)	20.8%	-74.1% (active)		-39.7% (active)	-0.12% (active)	100%	
COc1ccc(O)c(N=Nc2nccs2)c1	13.4%	25.3%	52.1%	120%	37.1%	85.2%	39.9%	103%	53.6%	37%	95.6%	104%	62.3%	65.5%	73.3%	64.3%	89.4%	
COc1ccc(S(=O)(=O)N2CC3(COC3)C2)cc1NC(=O)c1[nH]c(C)c2c1CCCCC2=O	51.3%	25.8%	54.2%	61.1%	56.6%	39.8%	54.4%	26.7%	91.1%	37%	73.3%	45.5%	72.9%	51.7%	54.6%	21.9%	58.7%	
O=[N+]([O-])c1ccccc1/C=N\NC(=S)N/N=C/c1ccccc1[N+](=O)[O-]	19%	87.3%	102%	86.4%	98.9%	69.1%	-27% (active)	62.9%	14.4%	61%	47.4%	-1.94% (active)	23.9%	18.9%	17%	58.9%	73.5%	
CNc1ccc(-c2cc(=O)oc3ccc(Cl)cc23)cc1	9.27% (active)	18.7%	16.6%	55.6%	62.6%	9.16% (active)	9.85% (active)	16%	12.4%	66.8%	21.8%	-11.5% (active)	23.3%	10%	15%	18.3%	31.6%	
Cc1cc(C)nc(SC2=C(Nc3ccc(C)c(Cl)c3)C(=O)N(Cc3ccccc3)C2=O)n1	25.4% [30 µM]	7.62% [30 µM] (active)	45.3% [30 µM]	103% [30 µM]	58.2% [30 µM]	99% [30 µM]	69% [30 µM]	72.1% [30 µM]	62.8% [30 µM]	26% [30 µM]	51.6% [30 µM]	51.5% [30 µM]	70.9% [30 µM]	42.9% [30 µM]	66.2% [30 µM]	39.6% [30 µM]		
CC(=O)O[C@H]1[C@@H]2OC(=O)C(CSc3ccccc3)[C@@H]2C[C@H]2O[C@]2(C)CC/C=C(\C)CCC[C@@H]1C (stereo not given in full)	58.2%	51.6%	28.7%	83.6%	34.3%	103%	-9.73% (active)	69.6%	29.6%	38.3%		25.8%	-20.7% (active)	-36.7% (active)	51.5%	10.6%	80.7%	
COc1cccc2c1C(=O)c1c(O)c3c(c(O)c1C2=O)C[C@](O)(C(=O)CO)C[C@H]3O[C@@H]1C[C@@H](NC(=O)CCCN(C)C2(c3ccc(F)cc3)CC3CCC2C3)[C@H](O)[C@@H](C)O1 (stereo not given in full)	-60.2% (active)	-41% (active)	-43.1% (active)	-48.3% (active)	-68.9% (active)	84.4%	-84.8% (active)	51.2%	82.4%	81.2%	58.6%	-88.3% (active)		-90.1% (active)	-77.8% (active)	-59% (active)		
CN1CCN(c2nc(NCCCCNc3ccnc4cc(Cl)ccc34)c3ccccc3n2)CC1	-26.6% (active)	-8.38% (active)	38.3%	112%	68.5%	104%	76.6%	81.1%	95.3%	96.1%	74.6%	-10.5% (active)	41.2%	53.1%	65.5%	51.3%	57.4%	
OCC(O)c1nc2ccc3[nH]ncc3c2c2c1CCCC2 (stereo not given)	-4.58% (active)	10.2%	10.8%	10.2%	50.4%		16.1%		9.22% (active)	14%		17.4%	3.04% (active)	1.98% (active)	4.4% (active)	8.02% (active)	29.5%	10.4%
COc1ccc(C(=O)c2sc3nc(C)cc(C)c3c2N)cc1OC	83.5%	96%	65.7%	104%	85.3%		94.8%	91.2%	90.2%		93.2%	91.8%	99.5%	87%	94.3%	84%	99.1%	88.8%
Cn1nc(N)c2cc([C@@H]3Nc4ccc5[nH]ncc5c4[C@H]4C5CCC(C5)[C@@H]34)ccc21 (stereo not given in full)	14.7%	47.8%	38.2%	35.1%	41.4%		-16.2% (active)	20.6%	3.15% (active)	43.6%	38%	-66.6% (active)	22.4%	14.5%	16.6%	18.8%	18%	
CC(=O)c1cc2c(N)c(C(=O)Nc3cccc(F)c3C)sc2nc1C	63.9%	86%	79.6%	110%	79.8%		108%	80.1%	91.5%	80.6%	80.9%	4.9% (active)		92.3%	87.1%	78.9%	85%	94.3%
O=C1Nc2cc(-c3ccc(O)cc3)ccc2/C1=C/c1ccc[nH]1	5.01% (active)	3.47% (active)	12.3%	19%	26.3%		4.63% (active)	18.1%	-1.85% (active)	0.283% (active)	16.9%	7.05% (active)	14.1%	4.68% (active)	2.31% (active)	1.73% (active)	-13.9% (active)	13%
Cc1ccc(C2Oc3ccccc3C3CC(c4cccs4)=NN32)cc1 (stereo not given)	102%	95.3%	99.7%	102%	93.6%		100%		96.6%	94.7%	86.6%	103%	102%	99.9%	94.3%	80.4%	98.7%	80.2%
CC(C)CC1C(=O)N2CCC[C@H]2C2(O)O[C@](NC(=O)C3C=C4c5cccc6[nH]c(Br)c(c56)C[C@H]4N(C)C3)(C(C)C)C(=O)N12 (stereo not given in full)	28.6%	11.1%	63.3%	69.6%	41%		61.5%	89.7%	57.7%	47.2%		62.8%	52.3%	36.1%	40.3%	39.7%	89.1%	59%
CCCCn1cnc2c(Sc3c([N+](=O)[O-])ncn3C)nc(N)nc21	56.1%	52.3%	91.4%	97.6%	89.9%		103%	101%	109%	74.1%	98.3%	102%	102%	87.3%	108%	91%	113%	89.3%
Cc1nn(-c2cc(=O)[nH]c3ccc(Cl)cc23)c(N)c1C#N	121%	97.7%	91.6%	99.3%	89.2%		105%	103%	97.4%	97.1%	111%	103%	98.7%	101%	104%	92.3%	102%	
CCNC(=O)Oc1ccc(/C(=C(\C)c2ccc(Cl)cc2)c2ccc(OCCN3CCCCC3)cc2)cc1	-20.8% (active)	-4.11% (active)	70.4%	74.9%	43.7%		60.8%		64.9%	27.8%	72.8%	43.4%	9.64% (active)	37.4%	37.3%	21.7%	75.1%	56.8%
COc1ccc(SC2c3cc(OC)c(OC)cc3Oc3nc(N)c(C#N)c(N)c32)cc1 (stereo not given)	-36.2% (active)	-36.1% (active)	-85.4% (active)	-71.7% (active)	-97.1% (active)		-96.1% (active)	-2.22% (active)	-16.3% (active)	-41.9% (active)	-79.1% (active)	-84.4% (active)	-64.5% (active)	-88.6% (active)	-79% (active)		-84.3% (active)	-77.1% (active)
CN(CCCCCl)P(=O)(OCc1ccc([N+](=O)[O-])o1)C(F)(F)c1ccc(CC(=O)NC[C@@H](O)/C=C\[C@@H](O)[C@H](CO)Cc2ccccc2)cc1 (stereo not given in full)	47.7%	77.1%	95.1%	111%	95.2%		107%	103%	101%	75.5%	90.7%	65.4%	87.7%	93.3%	85.5%	59.9%	105%	99.4%
Cc1cc(C)nc(SC2=C(Nc3cc(Cl)ccc3O)C(=O)N(Cc3ccccc3)C2=O)n1	54% [30 µM]	36.5% [30 µM]	76.4% [30 µM]	123% [30 µM]	71.2% [30 µM]		88.3% [30 µM]	82.7% [30 µM]	74.6% [30 µM]	60.8% [30 µM]	85.2% [30 µM]	71.6% [30 µM]	91.8% [30 µM]	83% [30 µM]	-23.1% [30 µM] (active)	46.4% [30 µM]		83.8% [30 µM]
